Bioassay records (PubChem BioAssay)
RAD52 anneal inh: RAD52 DNA annealing inhibitors, primary screen, biochemical, FRET, single point, set 2; DNA repair protein RAD52 homolog (Homo sapiens), P43351; recombinant RAD52 DNA annealing, FRET fluorescence; inhibition, % at 18.7 µM; actives 0.46% (n = 360,000); AID 651710, 2012;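 active means every replicate showing at least 50% inhibition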
RAD54 branch: inhibitors of human RAD54 branch migration, primary screen, biochemical, fluorescence, single point. DNA repair and recombination protein RAD54-like (Homo sapiens), Q92698. RAD54 Holliday junction branch migration, FAM/BHQ fluorescence. inhibition, % at 10.4 µM. actives 0.14% (n = 360,000). AID 602329, 2012;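 active means mean normalized replicate activity at least 40 and at least half of replicates scoring 40 or more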;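 further: 0% = median of neutral control wells and 100% = median of positive control wells; inhibitors cause a drop in the FAM fluorescence signal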
GSIS activator: GLuc luminescence reporter in INS-1E cells, primary screen for activators of glucose-dependent secretion of insulin; INS-1E GLuc reporter insulin secretion, 2-3 h; activation, % at 16.6 µM; actives 0.61% (n = 370,000); AID 743287, 2014;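 active means lowest replicate activation of at least 40%, so every replicate reaches that level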;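 further: 0% = median of neutral control wells and 100% = median of IBMX positive control wells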
DENV2 CPE rescue: inhibitors of DENV2 cytopathic effect, primary screen, cell-based, plate reader, single concentration; DENV2-infected cells, cytopathic effect rescue; CPE inhibition, % at 9.99 µM; actives 1.7% (n = 350,000); AID 651640, 2012; in the data active means CPE inhibition above about 20%, passing the limit was not always enough; tested in BHK-21 cells;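 further: 0% = median of neutral control wells and 100% = median of positive control wells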
dFosB act-1: activators of delta FosB homodimer, primary screen, biochemical, fluorescence polarization, TAMRA-CDK5 oligo, single point; actives 0.99% (n = 340,000); purified delta FosB; percent of positive-control signal above neutral wells; Protein FosB (Mus musculus), P13346; activation, % at 25 µM; AID 493131, 2011;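 active means mean activation above about 17%, with every replicate also reaching it, limit read from the data, passing the limit was not always enough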
MLL AF4-AF9 inh: inhibitors of AF4 peptide binding to AF9, primary screen, biochemical, AlphaScreen, biotin-AF4 peptide, FLAG-AF9, single point | inhibition, % at 10 µM | Protein AF-9 (Homo sapiens), P42568 | AID 651704, 2012 | actives 0.47% (n = 350,000);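 active means every replicate reaching a set inhibition limit, whatever the replicate mean, cut at about 25% in these data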;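 further: 0% = plate neutral control median and 100% = total signal loss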
Target sequence (P42568 whole entry, looked up): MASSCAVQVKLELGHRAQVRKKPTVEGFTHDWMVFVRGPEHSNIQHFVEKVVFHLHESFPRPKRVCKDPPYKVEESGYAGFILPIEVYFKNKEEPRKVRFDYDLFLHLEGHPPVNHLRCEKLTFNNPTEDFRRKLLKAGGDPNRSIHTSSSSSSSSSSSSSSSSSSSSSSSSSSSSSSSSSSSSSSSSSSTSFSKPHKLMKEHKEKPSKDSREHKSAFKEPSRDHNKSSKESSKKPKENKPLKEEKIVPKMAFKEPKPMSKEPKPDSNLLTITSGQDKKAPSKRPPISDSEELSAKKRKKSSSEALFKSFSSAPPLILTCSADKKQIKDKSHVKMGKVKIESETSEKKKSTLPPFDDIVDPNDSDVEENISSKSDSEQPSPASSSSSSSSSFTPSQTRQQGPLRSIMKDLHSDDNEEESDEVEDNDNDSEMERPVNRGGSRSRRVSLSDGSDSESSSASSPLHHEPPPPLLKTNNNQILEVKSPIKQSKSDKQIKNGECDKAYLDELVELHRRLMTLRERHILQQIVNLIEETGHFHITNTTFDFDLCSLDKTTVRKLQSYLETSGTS
dFosB act-2: activators of mouse delta FosB DNA binding, confirmation, biochemical, fluorescence polarization, TAMRA-CDK5 oligo, cherry-picked samples; AID 588690, 2011; activation, % at 24.9 µM; purified delta FosB; normalised: neutral wells 0, positive control 100; shares compounds with dFosB act-1; 2,400 tested, under 10 active;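 active means highest replicate activation at or above 34% and every replicate reaching that threshold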;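 further: higher polarization means more probe DNA bound by delta FosB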
The depositor's hits bear a star; . = no result shown. Only some compounds are listed: those with a hit (about 3.1% of all), similar ones and a draw of the others.

SMILES	RAD52 anneal inh	RAD54 branch	GSIS activator	DENV2 CPE rescue	dFosB act-1	MLL AF4-AF9 inh	dFosB act-2
O=C(NCC[C@@H]1CC[C@@H](NC(=O)C2CCC2)[C@H](CO)O1)c1cnccn1	-17	-8	-3	7	.	-3	.
Cc1cc(C(=O)N/N=C/c2ccc(-c3cccc([N+](=O)[O-])c3)o2)n[nH]1	-4	-3	35	6	33*	-1	0
CCNC(=O)[C@@H]1[C@@H](CO)[C@@H]2Cn3c(ccc(-c4cccc(OC)c4)c3=O)[C@@H]2N1C(=O)NC(C)C	3	-8	-7	7	.	0	.
COc1ccc(-c2cn(CC[C@H]3CC[C@@H](NS(=O)(=O)c4ccccc4C)[C@@H](CO)O3)nn2)cc1	-13	0	0	9	.	1	.
CO[C@H]1CN(C)C(=O)c2cc(NC(=O)Nc3cccc(Cl)c3)ccc2OC[C@H](C)N(C)C[C@H]1C	21	9	-24	-1	.	5	.
COC(=O)c1ccc(N2C(c3ccsc3)=Cc3cc4c(cc3C2CC(=O)c2ccco2)OCO4)cc1 (stereo unspecified)	-10	.	10	11	.	-1	.
CCOc1ccc(-c2nnn(CC(=O)Nc3ccccc3OC)n2)cc1OCC	.	0	68*	.	59*	.	0
COc1ccc(C(=O)Nc2cccc(-c3nnc(-c4ccco4)o3)c2)cc1	.	-3	.	.	-45	.	.
OC[C@@H]1[C@@H](c2ccc(C#Cc3cccnc3)cc2)[C@@H]2CN(Cc3ccccc3F)CCCCN12	25	-1	-13	4	.	0	.
CCOC(=O)c1sc(NC(=O)CN2C(=O)c3cccc4cccc(c34)C2=O)nc1C	.	-8	.	.	47*	.	-6
COc1cc(/C=C/C(=O)Nc2cccnc2)cc(OC)c1OC	-4	10	-9	3	18*	-1	5
COc1ccc(CNC(=O)Cn2ncn3c(cc4ccccc43)c2=O)cc1	-15	-3	-9	-2	73*	-3	1
S=C(c1cn(CCOc2cccc3ccccc23)c2ccccc12)N1CCCC1	.	-20	-36	.	27*	.	1
CCOC(=O)c1ccc(NC(=O)CSc2nc3ncccc3[nH]2)cc1	-21	1	-1	-3	-1	5	.
COCC(=O)Nc1ccc2c(c1)OC[C@H](C)N(C(=O)CC1CC1)C[C@@H](C)[C@@H](OC)CN(C)C2=O	-1	-7	-7	-3	.	1	.
O=C(c1cccc(F)c1)N1C[C@H]2[C@@H](c3ccccc31)[C@@H](CO)N2C(=O)C1CC1	-1	-1	10	-11	.	-1	.
Cn1c(=O)c2c(SCC(=O)Nc3ccccc3F)nc(C3CC3)nc2n(C)c1=O	5	-9	2	7	24*	-2	0
O=C(C[C@@H]1CC[C@H]2[C@@H](COC[C@H](O)CN2Cc2ccc3c(c2)OCO3)O1)Nc1ccc(-c2ccccc2)cc1	5	1	-16	2	.	2	.
CCOc1ccc(-n2c(=O)c3sccc3n(Cc3ccc(C)cc3)c2=O)cc1	-11	.	5	2	26*	-2	5
O=C(NC1=NCCS1)c1cccs1	.	1	.	.	27*	.	2
NC1=NC(=O)/C(=C\c2ccc(O)c([N+](=O)[O-])c2)S1	-7	.	-20	-1	3	-1	.
COCC(=O)Nc1ccc2c(c1)C(=O)N(C)C[C@@H](OC)[C@@H](C)CN(Cc1ccccn1)[C@@H](C)CO2	4	-4	11	-7	.	-14	.
O=C(Nc1cc(Cl)ccc1Cl)c1cc(-c2ccco2)on1	-41	5	4	-5	18*	0	-4
COc1ccc2c3c([nH]c2c1)[C@H](CO)N(C(=O)C1CCCC1)CC31CN(C(=O)c2ccncc2)C1	3	.	4	-3	.	1	.
CCCCn1c(SCC(=O)NCc2ccco2)nc2ccccc2c1=O	.	16	.	.	18*	.	5
